From PubChem
This is a sample that favours compounds with a hit; in the whole collection about 22% have one here.
Pf growth 96h: Primary qHTS for delayed death inhibitors of the malarial parasite plastid, 96 hour incubation. P. falciparum luciferase reporter growth, 96 h. Potency, µM (doses to about 28.7 µM), for inactives: at the top dose activity change, negative = inhibition, actives largely listed as inhibitors. actives 6.9% (n = 320,000). AID 504834, 2011; further: potency means the concentration at half of the fitted maximal effect; on the % scale 0 is the no-effect control and ±100 the full control effect
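Cell-based qHTS: luciferase-tagged P. falciparum in erythrocytes (2% hematocrit, 0.05% parasitemia final) incubated with compounds for 96 hours, 37 C, 5% CO2; luciferase detection reagent then added and luminescence measured.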
CHX counter: Cycloheximide Counterscreen for Small Molecule Inhibitors of Shiga Toxin; max response, %; cell reporter, cycloheximide protein synthesis inhibition counterscreen; AID 2314, 2010; actives 12% (n = 300,000); in the data active means max response mostly above about 13%, no sharp cut-off; inactive means mostly below about 14%; further: read at 38.3 µM for the half of the compounds with a filed dose; 0% is about no effect
Shiga toxin inh: A qHTS for Small Molecule Inhibitors of Shiga Toxin; Vero cells, Shiga toxin protein synthesis inhibition reporter; inhibition, % at 38.7 µM; actives 9.2% (n = 290,000); in the data active means inhibition mostly above about 28%, no sharp cut-off; inactive means mostly below about 43%; further: 0% is about no effect
Pf growth 48h: Primary qHTS for delayed death inhibitors of the malarial parasite plastid, 48 hour incubation | P. falciparum luciferase growth in erythrocytes, 48 h | Potency, µM (doses to about 28.7 µM), inactives show at the top dose activity change, negative = inhibition, usual class: inhibitors | actives 5.9% (n = 310,000); further: potency means the concentration at half of the fitted maximal effect; on the % scale 0 is the no-effect control and ±100 the full control effect
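Cell-based growth assay: transgenic P. falciparum expressing firefly luciferase, cultured in red cells within RPMI 1640 containing 0.5% w/v Albumax, 24 mM bicarbonate and gentamycin. A drop in luciferase activity indicates inhibition.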
LmPK inhibitor: qHTS Assay for Inhibitors of Leishmania Mexicana Pyruvate Kinase (LmPK) | purified LmPK, Kinase-Glo ATP luminescence, 1 h | Potency, µM (highest dose often 57.5 µM), for the others: at the highest dose activity change, negative = inhibition, hits mostly inhibitors | actives 0.37% (n = 290,000) | AID 1721, 2009; further: potency means the concentration at half of the fitted maximal effect; on the % scale 0 is the no-effect control and ±100 the full control effect
Target sequence (Q27686 whole entry, looked up): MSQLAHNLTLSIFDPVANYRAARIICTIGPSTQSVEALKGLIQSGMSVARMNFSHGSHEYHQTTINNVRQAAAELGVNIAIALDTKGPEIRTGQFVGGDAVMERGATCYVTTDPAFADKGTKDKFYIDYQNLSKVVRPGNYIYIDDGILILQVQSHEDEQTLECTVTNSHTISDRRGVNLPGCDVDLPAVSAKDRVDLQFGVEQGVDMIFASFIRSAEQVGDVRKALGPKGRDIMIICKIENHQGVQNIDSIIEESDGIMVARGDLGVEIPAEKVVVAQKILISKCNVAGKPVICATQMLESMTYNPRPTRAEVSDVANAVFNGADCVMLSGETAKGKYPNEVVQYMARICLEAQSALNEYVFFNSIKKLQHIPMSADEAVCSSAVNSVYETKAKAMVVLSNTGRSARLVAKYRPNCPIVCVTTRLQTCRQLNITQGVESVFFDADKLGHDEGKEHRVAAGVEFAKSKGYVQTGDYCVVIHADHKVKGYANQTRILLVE
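ATP generated from ADP (0.1 mM) and PEP (0.5 mM) by 0.1 nM LmPK over 1 h at room temperature (pH 7.2 imidazole buffer) was detected by coupled luciferase luminescence. Values were normalized to uninhibited and no-enzyme wells.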
The depositor's hits bear a star; i = inactive; ? = inconclusive; . = no result shown; [ ] = another dose, or the depositor's remark. Unless noted, the call rests on the fitted dose curve; in most records, active means well fitted inhibition curve with a large enough effect; inconclusive means small, poorly fitted or top-dose-only effect, or another doubt; inactive means no such curve, though single readings can be large or run the other way.

SMILES | Pf growth 96h | CHX counter | Shiga toxin inh | Pf growth 48h | LmPK inhibitor
CC(C)n1nc(C(=O)Oc2ccc(Cl)cc2)c2ccccc2c1=O | ? | 2.7 | -5.5 | 24.1% | -1.8%
Cc1cc(N2C(=O)CCC2=O)n(-c2ccccc2)n1 | 10.4µM* | -1.3 | -7.2 | 3.9% | -1.1%
COc1ccccc1NC(=O)C(C)Sc1nnnn1C (centres undefined) | 11.7µM* | 1.9 | -3.5 | 15.2% | -3.7%
N#C/C(=C\c1ccccc1O)C(=O)Nc1ccccn1 | 19.8% | 21.2* | 81.6* | 45.8% | 3.8%
COc1cccc(C(=O)Nc2cc(C(=O)NCc3ccc(C)cc3)ccc2N2CCC3(CC2)CC(c2cccc(Br)c2)=NO3)c1 | -6.2% | . | . | 10.4µM* | .
COc1ccc(NC(=S)N2CCCN(Cc3cccc(Cl)c3)C2)cc1 | -11.7% | -4.2 | 0.2 | ? | -1.7%
CN1C(=O)CC(N2CCN(CCN=CC3=C(O)CC(C)(C)CC3=O)CC2)C1=O (centres undefined) | 11.7µM* | 8.2 | 19.1 | -10.8% | -1.9%
O=C(Cc1c(O)c2ccccc2[nH]c1=O)NC1CCCCCC1 | 25.6% | 16.7 | 14.1 | -7.8% | 0.8%
Cn1c(NC(=O)COc2ccccc2)cc(=O)n(C)c1=O | ? | 11.5 | 16.4 | 11.7% | 0.5%
CC(Oc1ccc(C(=O)NCCc2ccccc2)cc1)C(=O)O (centres undefined) | . | 9.5 | -8.9 | 38.8% | 6.8%
COc1ccc(CCn2nnc(-c3ccc(NC(C)=O)c(Cl)c3)n2)cc1 | ? | -0.6 | -4.0 | 5.2% | 7.9%
O=C(c1ccc(-c2cccc(C(F)(F)F)c2)o1)N1CCCCCCC1 | -14.0% | . | . | -17.7% | .
COC(=O)c1c(NC(=O)C2CCC2)sc(C(=O)N(C)C)c1C | ? | -1.2 | -6.8 | 11.7% | 3.4%
Cc1ccn2c(C(=O)c3ccc(Cl)cc3)cnc2c1 | -31.6% | 51.5* | 90.7* | . | -12.7%
CC(C)(C)[C@H]1C=C(C(=O)Nc2ccccc2)O[C@@H](OCc2ccc(CO)cc2)C1 | ? | 12.1* | 18.4 | ? | 3.4%
Cc1ccc(Cl)cc1NC(=S)N1CCCCCC1 | -1.7% | 1.8 | -7.4 | -1.4% | -2.0%
O=C(N/N=C/c1c(O)ccc2ccccc12)c1ccc(CO)nc1 | 23.2% | -0.8 | 3.0 | ? | 7.9%
CCOc1ncccc1C(=O)OCC(=O)N(CC(C)C)C1CCS(=O)(=O)C1 (centres undefined) | 35.5% | -5.4 | -8.0 | 8.1% | -0.8%
COC(=O)C1=CN(c2ccc(OC)cc2)C=C(C(=O)OC)C1c1cc(OC)c(OC)cc1OC | 4.15µM* | -2.1 | -14.8 | 23.6% | -13.6%
Cc1cccc(C(=O)Nc2ccc(O)cc2)c1 | -7.1% | 30.1* | 37.3 | 69.4% | -22.1%
O=C(CSc1ncnc2ccccc12)c1ccc2c(c1)OCCO2 | 52.4% | 45.9* | 185.4* | 128.9% | 1.3%
O=C(NNC(=S)NC1CCCCC1)c1cccs1 | 6.3% | 10.8 | 20.7 | 62.7% | 6.2%
CN(c1nccc(=O)[nH]1)C1CCN(c2nc3ccccc3n2Cc2ccc(F)cc2)CC1 | -9.6% | . | . | ? | .
O=C(CNC(=O)c1sc2ccccc2c1Cl)Nc1ccccc1F | 39.0% | . | . | 2.7% | .
CC(NC(=O)c1ccco1)C(=O)OCC(=O)N1CCCCCC1 (centres undefined) | -15.5% | . | . | -3.1% | .
SMILES | Pf growth 96h | CHX counter | Shiga toxin inh | Pf growth 48h | LmPK inhibitor
O=C(NCCc1ccccc1Cl)C1CCC(=O)N(CC2CCCCC2)C1 (centres undefined) | 13.1µM* | 10.9 | -7.1 | -9.2% | 2.0%
Nc1c2c(nc3sc4c(c13)CCCC4)CCCCC2 | 0.828µM* | 70.8* | 129.7* | 82.6% | -24.9%
NC(=O)CSc1ncc(-c2ccccc2)[nH]1 | ? | 13.5* | 78.8* | 45.2% | -2.4%
Cc1cccc(COc2ccc(/C=C3/C(=O)N(C)C(=S)N3C)cc2)c1 | -16.3% | 1.8 | . | -13.6% | -1.2%
CCc1ccc(C2NC(=S)NC3=C2C(=O)CC(C)(C)C3)cc1 (centres undefined) | 28.7% | -1.1 | -10.5 | -10.1% | 5.0%
CCCOc1ccc(NC2=CC(=O)CC(C)(C)C2)cc1 | . | 17.0* | 47.5 | -0.1% | -1.7%
CC(=NCCN1CCCCC1)c1c(O)[nH]c(=O)[nH]c1=O | . | 20.5 | 87.1* | 8.4% | -0.2%
Cc1c(C(=O)O)c(C(=O)O)nc2ccc(N3CCOCC3)cc12 | 36.1% | 7.2 | -5.8 | 10.6% | -0.4%
Cc1nc2cc(NCc3ccc(Cl)cc3)ccc2n1C | 29.5% | 30.3* | 71.1* | 274.1% | 0.5%
Cc1ccc(NC(=O)CO/N=C/c2ccccc2C)c(C)c1 | 2.33µM* | 1.9 | 8.7 | ? | 3.8%
CCOc1cccc(C(=O)Nc2cccc(NC(=O)c3ccco3)c2)c1 | 23.4% | 25.3* | 24.6 | -7.7% | 3.0%
O=C(COC(=O)c1c[nH]c(=O)[nH]c1=O)Nc1cccc([N+](=O)[O-])c1 | 0.5% | . | . | 3.1% | .
CC(=O)N(c1nnc(-c2cccc(C)c2)s1)C1CCCC1 | 8.4% | 39.6* | . | 126.2% | -0.9%
Nc1nc2c(s1)CCCCCCCCCC2 | ? | -1.4 | 1.5 | -17.8% | 3.1%
COc1ccc(S(=O)(=O)N(Cc2ccccc2)c2ccccc2C(=O)Nc2ccccc2C(=O)NCc2ccco2)cc1 | i | 19.5 | -0.9 | 13.1µM* | 0.8%
CC(=O)Nc1ccc(S(=O)(=O)N2CCN(S(=O)(=O)c3ccccc3)CC2)cc1 | ? | -1.7 | -3.3 | ? | 0.8%
C/C=C(/CC[C@@H](C)[C@H]1CCC2C3=CC[C@H]4[C@H](C)[C@@H](O)CC[C@]4(C)C3CC[C@@]21C)C(C)C (some centres undefined) | . | -1.8 | 6.6 | . | .
O=C(c1cc(S(=O)(=O)N2CCCCC2)ccc1F)N1CCCCC1 | ? | -2.3 | -12.9 | 2.33µM* | -0.7%
CC(C)c1ccc(NC(=O)CSc2n[nH]c(=O)n2-c2cccnc2)cc1 | 13.1µM* | -1.9 | -11.0 | -3.3% | -9.6%
CCCN(CCC)CCCNC(=O)c1cc2c(=O)n(CC)c3ccccc3c2s1 | ? | -5.7 | -6.1 | -18.2%[0.00184 µM] | -2.0%
COc1cc(S(=O)(=O)N2CCOCC2)ccc1NC(=O)COC(=O)CC12CC3CC(CC(C3)C1)C2 | 8.28µM* | -3.7 | -10.8 | . | 5.6%
Cc1cc(C(=O)CN2C(=O)NC3(CCCCC3C)C2=O)c(C)n1Cc1cccs1 (centres undefined) | -27.6% | 101.2* | 74.9* | 18.2% | 7.7%
CCc1ccc(S(=O)(=O)N2CCN(C(=O)C3CCN(C(C)=O)CC3)CC2)cc1 | 19.3% | -1.8 | -3.1 | -6.1% | -4.5%
COc1cccc(/C=N/NC(=O)CNC(=O)C(c2ccccc2)c2ccccc2)c1O | ? | 37.5* | 70.5* | ? | -0.4%
